# Among all 310,000 compounds or so, about 14,000 (4.5%) showed an effect of 50% or more. Effects have a minus sign here. What follows is part of a selection rich in strong results, with near analogues and random picks from the rest.
# Target: human ether-à-go-go-related gene (hERG) potassium channel (human, UniProt Q12809)
# Experiment: primary screen, population patch clamp on CHO cells stably expressing hERG; higher = less effect of the substance
# 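Note: peak tail current of the secondary pulse compared with the same well before compound.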
# Sequence of human ether-à-go-go-related gene (hERG) potassium channel (Q12809 whole entry, looked up): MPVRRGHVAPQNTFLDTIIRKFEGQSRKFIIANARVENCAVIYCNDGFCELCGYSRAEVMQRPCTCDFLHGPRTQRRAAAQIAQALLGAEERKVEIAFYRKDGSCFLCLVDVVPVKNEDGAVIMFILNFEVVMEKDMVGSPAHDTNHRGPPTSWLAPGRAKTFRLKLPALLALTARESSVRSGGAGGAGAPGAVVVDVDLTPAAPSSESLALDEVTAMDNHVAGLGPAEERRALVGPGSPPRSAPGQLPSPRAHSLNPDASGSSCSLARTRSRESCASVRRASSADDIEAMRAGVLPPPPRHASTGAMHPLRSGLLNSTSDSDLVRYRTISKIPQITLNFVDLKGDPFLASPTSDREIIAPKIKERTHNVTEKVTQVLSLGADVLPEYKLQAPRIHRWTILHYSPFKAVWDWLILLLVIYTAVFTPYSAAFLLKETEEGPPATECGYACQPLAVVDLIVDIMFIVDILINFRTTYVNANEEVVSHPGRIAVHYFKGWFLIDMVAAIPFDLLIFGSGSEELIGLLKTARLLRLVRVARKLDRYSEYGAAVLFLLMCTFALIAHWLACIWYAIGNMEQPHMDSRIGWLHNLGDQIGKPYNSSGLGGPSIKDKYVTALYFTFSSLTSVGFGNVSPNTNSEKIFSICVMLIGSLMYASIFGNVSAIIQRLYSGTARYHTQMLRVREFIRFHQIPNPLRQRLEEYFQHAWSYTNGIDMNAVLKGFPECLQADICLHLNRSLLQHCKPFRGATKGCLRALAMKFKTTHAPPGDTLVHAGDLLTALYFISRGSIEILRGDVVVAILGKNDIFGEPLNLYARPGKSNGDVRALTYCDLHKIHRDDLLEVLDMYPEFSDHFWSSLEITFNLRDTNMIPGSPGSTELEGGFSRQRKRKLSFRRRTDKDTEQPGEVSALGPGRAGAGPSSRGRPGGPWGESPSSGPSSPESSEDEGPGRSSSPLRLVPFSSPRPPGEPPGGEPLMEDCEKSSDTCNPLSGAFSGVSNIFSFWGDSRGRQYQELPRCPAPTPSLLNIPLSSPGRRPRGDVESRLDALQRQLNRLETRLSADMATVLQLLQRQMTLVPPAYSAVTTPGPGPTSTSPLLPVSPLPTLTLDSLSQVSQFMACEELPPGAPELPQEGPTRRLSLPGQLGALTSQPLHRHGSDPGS
row,Compound,"hERG current change (%, negative = inhibition) at 10uM"
1,CN(C)CCOCCOc1ccc(Cl)cc1C(C)(C)C.O=C(O)C(=O)O,-37.3%
2,COc1ccc(C2(C)NC(=O)N(CC3CCCCC3)C2=O)cc1 (centres unmarked),9.8%
3,CN(c1ccccc1)S(=O)(=O)c1ccc(Cl)c(C(=O)NCC(c2ccco2)N2CCCC2)c1 (centres unmarked),-50.9%
4,CCn1c(SCC(=O)OC)nnc1C1CCCCC1,6.57%
5,CCOC(=O)N1CCN(C(=O)c2cc3c(=O)n4cccc(C)c4nc3s2)CC1,-9.84%
6,O=C(C1=C[C@@H](c2coc3ccccc3c2=O)C[C@@H](OCc2ccc(CO)cc2)O1)N1CCCCCCC1,-66.5%
7,CCC1=Nc2cc(C(=O)NCCN3CCOCC3)ccc2Sc2ccc(C)cc21,-82.3%
8,Cc1ccc(C(=O)NNC(=O)CCN2C(=O)C3CCCCC3C2=O)cc1 (centres unmarked),-5.88%
9,Cc1cc(S(=O)(=O)Nc2ccc3c(c2)n(C)c(=O)n3C)ccc1F,-0.399%
10,Cc1ccc(-c2nnc3n2N=C(c2ccc(Br)cc2)CS3)cc1,-1.26%
11,Brc1ccccc1OCCN1CCCC1,-1.74%
12,O=C(CN1C(=O)C2CC=CCC2C1=O)Nc1nnc(C2CC2)s1 (centres unmarked),6.01%
13,CN=C1c2c(-c3ccccc3)c3cc(OC)ccc3n2CCN1C.Cl,-62.6%
14,COC(=O)c1ccnc(/C=N/O)c1,10.7%
15,COC(=O)NCC(c1ccco1)N1CCN(c2ccc(F)cc2)CC1 (centres unmarked),-1.75%
16,CCC(C(=O)NC1CCCC1)N(C(=O)c1snc(C(N)=O)c1N)c1ccc(OC)c(OC)c1 (centres unmarked),15.5%
17,COc1ccc(-c2nn(-c3ccccc3)cc2C(=O)NCCCn2ccnc2)cc1,-39.4%
18,CCOc1c2ccc(C(=O)NCc3ccco3)cc2nn1CCOC,-0.63%
19,Cc1ccc(C)c(S(=O)(=O)C(C#N)c2nc3ccccc3nc2N2CC(C)OC(C)C2)c1 (centres unmarked),4.01%
20,O=C(O)C1=C[C@@H](c2coc3ccccc3c2=O)C[C@@H](OCCCCO)O1,22.8%
21,Cc1ccc(N)c(C(=O)CCCCC(=O)O)c1,7.01%
22,Cc1ccccc1OCC(=O)NCC(c1ccco1)N1CCCCC1 (centres unmarked),-31.4%

row,Compound,"hERG current change (%, negative = inhibition) at 10uM"
1,CC1CCCN(S(=O)(=O)c2ccc3oc(=O)ccc3c2)C1 (centres unmarked),-19.4%
2,Cc1ccc(-n2cc(CN3CCC(CO)(Cc4ccccc4)CC3)cn2)cc1,-65.1%
3,O=C(O)c1ccc(Cl)c(S(=O)(=O)N(Cc2ccccc2)c2ccc(F)cc2)c1,13.9%
4,COc1ccccc1-c1nnc(SCC(=O)NCc2ccco2)n1N,17.2%
5,CC(=O)N1CCCc2cc(S(=O)(=O)N3CCCC(C(=O)Nc4ccccc4C)C3)ccc21 (centres unmarked),10.9%
6,CCOc1ccc(N2C(=O)CSC23CCCCC3)cc1,-3.56%
7,O=C(CN1C(=O)/C(=C\c2ccc(C(F)(F)F)cc2)Sc2ccccc21)NCc1ccco1,-5.39%
8,CC(C)NC(=O)C1(O)c2ccccc2NC(=O)N1c1ccc(Cl)c(Cl)c1 (centres unmarked),9.1%
9,COc1ccc(N2CCN(C(=O)c3ccc(OCc4c(C)noc4C)c(OC)c3)CC2)cc1,6.01%
10,Nc1nnc(SCC(=O)NC2CCCCCCC2)s1,16.9%
11,CCc1noc(C)c1C(=O)NC1CC(C)(C)Cc2c1cnn2-c1ccccc1 (centres unmarked),5.9%
12,Cc1ccc(C)c2[nH]c(=O)c(CN(Cc3cccnc3)C(=S)NCc3ccco3)cc12,-61.1%
13,Cc1nc(SCC(=O)Nc2c(C)nn(C)c2C)c2cnn(-c3ccccc3)c2n1,14%
14,CCN(CC)S(=O)(=O)c1cccc(C(=O)NCCCN2CCOCC2)c1,9.9%
15,Cc1ccc(S(=O)(=O)NC2=NCN(CCN3CCOCC3)CN2)cc1,8.55%
16,Cc1[nH]c2ccccc2c1C(=O)CN1CCN(C/C=C/c2ccccc2)CC1,-73.4%
17,OCCN1CCN(Cc2cc(Cl)c3cccnc3c2O)CC1,16.6%
18,CC(=O)c1cc(CN2CCN(Cc3ccc(C)cc3)C(CCO)C2)cs1 (centres unmarked),-55%
19,CN(C(=O)CC1C(=O)NCCN1Cc1c(F)cccc1Cl)C1CCOCC1 (centres unmarked),17.9%
20,COc1cccc(OC)c1C(=O)N1CCN(Cc2ccc3c(c2)OCO3)CC1,-12%
21,O=C(NCCCn1ccnc1)/C(=C\c1cccnc1)NC(=O)c1ccccc1Br,5.24%
22,Cc1[nH]c(-c2ccc(F)cc2)cc1C(=O)N1CCN(c2ccc(Cl)cc2)CC1,-13.4%

row,Compound,"hERG current change (%, negative = inhibition) at 10uM"
1,CCN(CC)CCN(Cc1cc2cc(C)c(C)cc2[nH]c1=O)C(=S)NCc1ccco1,-52.8%
2,O=C(c1cccnc1)N1CCN(S(=O)(=O)c2ccc(S(=O)(=O)N3CCCC3)cc2)CC1,9.65%
3,Cc1cc(OCc2cc(C(=O)N(Cc3nccn3C)C(C)C)no2)cc(C)c1Cl,-58.5%
4,CCC(=O)N1CCc2cc(S(=O)(=O)N3CCc4ccccc43)ccc21,2.61%
5,Cc1ccc(NC(=O)C2CCCN(C3=NS(=O)(=O)c4ccccc43)C2)c(O)c1 (centres unmarked),-33.6%
6,COc1ccc(/C=N/n2cnc3c([nH]c4ccc(C)cc43)c2=O)cc1CN1CCCC1,-63.2%
7,CC(=O)c1ccc2c(c1)OCCOCCOc1ccc(C(C)=O)cc1OCCOCCO2,-76.6%
8,COc1ccc(-n2c(-c3ccc(Br)cc3)c[n+]3c2CCCCC3)cc1.[Br-],-80.3%
9,O=C(c1ccccc1)c1n[nH]c(-c2ccccc2)cc1=O,30.9%
10,Cc1oc2c(c(=O)c1C)C(=O)CC(c1ccccc1)C2 (centres unmarked),-23.7%
11,COC(=O)c1ccccc1NC(=S)N(Cc1ccc2c(c1)OCO2)Cc1cc2ccc(C)cc2[nH]c1=O,15.1%
12,Cc1cc(Nc2c(C#N)c(N)nn2C)ccc1F,6.99%
13,O=C(N/N=C/c1ccc([N+](=O)[O-])cc1)c1cccc2cc[nH]c12,12.4%
14,CC(=O)Oc1ccc(/C=C(\NC(=O)c2ccco2)C(=O)NCc2ccccc2)cc1,-68.3%
15,CC(C)c1ccc(N2C(=NC(=O)C3CCCO3)SC3CS(=O)(=O)CC32)cc1 (centres unmarked),-9.87%
16,CC(C)[C@H](NS(=O)(=O)c1ccc(Cl)cc1)C(=O)OCC(=O)c1c(N)n(C)c(=O)n(C)c1=O,-39.9%
17,COc1ccc(C[C@H]2CN3C(=NC[C@@H]3C(C)C)N2C[C@H](C)NC(=O)c2ccc(C)c(Br)c2)cc1,-74.5%
18,O=C(/C=C/c1ccccc1)NCCS(=O)(=O)N1CCN(c2ccccc2F)CC1,-3.41%
19,CCN(CC)CCNC(=O)c1[nH]c2ccc(OCc3ccccc3)cc2c1C,-74.6%
20,COc1ccc(NC(=O)NCCCN2CCN(c3cc(C)ccc3C)CC2)cc1,-92.2%
21,CC(C)CCn1c(N2CCC(C(N)=O)CC2)nc2c1c(=O)[nH]c(=O)n2C,11.1%
22,O=C(N/N=C/c1cccnc1)c1ccc(NC(=O)c2cccc(Cl)c2)cc1,15.3%

row,Compound,"hERG current change (%, negative = inhibition) at 10uM"
1,O=C(Cn1nnc2ccccc2c1=O)Nc1cc(C(F)(F)F)ccc1N1CCOCC1,-14.5%
2,CC(=O)c1ccc(N2CCN(C(=O)Nc3ccc(Cl)cc3)CC2)cc1,-8.35%
3,CCn1c(=O)c(C(=O)NCc2cccnc2)c(O)c2ccccc21,-56.4%
4,Cc1cc(C)c(OCC(=O)NCC(c2ccco2)N2CCCCC2)c(C)c1 (centres unmarked),-52.1%
5,N=c1c(S(=O)(=O)c2ccc(F)cc2)cc2c(=O)n3ccccc3nc2n1CC1CCCO1 (centres unmarked),-40.8%
6,CCN(CC)c1ccc(C(=O)OCC(=O)Nc2sccc2C#N)cc1,12.2%
7,CCOC(=O)C1CCCN(Cc2ccc(-c3ccccc3)cc2)C1 (centres unmarked),-10.5%
8,O.O=C([O-])c1ccn2c(C(=O)c3ccccc3)c(-c3ccccc3)cc2c1,12.8%
9,CCN(CC)CCCN(Cc1cc2cc3c(cc2[nH]c1=O)OCO3)C(=S)Nc1ccc(OC)cc1,-46.8%
10,CCOCCCNC(=O)CN1CCN(Cc2ccccc2C)C1=O,-5.69%
11,O=C(c1cccc(OC2CCN(Cc3cc(F)cc(F)c3)CC2)c1)N1CCCC1,-34.9%
12,C/C(=N\Nc1nnc2c3ccccc3n(C)c2n1)c1ccc(C)o1,-52.4%
13,CCOC(=O)c1c(NC(=O)c2cccnc2)sc(C(C)=O)c1C,-5.09%
14,Cc1ccc(OCCN2CCN(C(=O)CCC(=O)Nc3nnc(CC(C)C)s3)CC2)cc1,-43.5%
15,Cc1cccc(N2CC(C(=O)Nc3nnc(SCCN4CCOCC4)s3)CC2=O)c1 (centres unmarked),0.559%
16,COc1ccc(C(=O)NCc2cc(C)nc3ccccc23)cc1,-13.6%
17,CCN(CC)S(=O)(=O)c1cccc(C(=O)Oc2cccnc2)c1,-8.07%
18,CCCCCCCn1c2c(c(=N)c3ccccc31)CCC2.I,-81.4%
19,CCOC(=O)c1cc(-c2ccccc2)nn1CC1CC(c2cccc([N+](=O)[O-])c2)=NO1 (centres unmarked),-24.2%
20,COc1ccccc1NC(=O)C(C)N1C(=O)c2ccccc2C1=O (centres unmarked),5.76%
